High-throughput results deposited in PubChem BioAssay by National Center for Advancing Translational Sciences (NCATS).
Sampled rows, rich in hits. Any-hit rate of the full collection: about 9.2%.
NPC1 prom act: qHTS Assay for NPC1 Promoter Activators | Huh7 NPC1 promoter luciferase reporter, 24 h | Potency, µM (titrated, usually from 9.22 µM), inactives show top-dose activation, actives largely listed as activators | actives 2.4% (n = 320,000) | AID 485313, 2010; also: % of control where 0% means no effect; nearly all actives have a fitted effect of over 60% in size
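Stable NPC1-promoter luciferase Huh7 line; cpd (DMSO) 24 h, 37 °C, 5% CO2; Amplite luciferase reagent 10 min RT; luminescence readout. qHTS format.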
FLuc modulator: qHTS profiling assay for firefly luciferase inhibitor/activator using purifed enzyme and Km concentrations of substrates (counterscreen for miR-21 project). Luciferin 4-monooxygenase (Photinus pyralis), P08659. purified FLuc, Km substrates, luminescence inhibition. Potency, µM (titrated, usually from 57.5 µM), for the others: at the highest dose activity change, negative = inhibition, most hits filed as inhibitors. actives 6.9% (n = 360,000). AID 588342, 2011;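 also: plate controls were vehicle for no effect and reference inhibitor for full effect; nearly all actives have a fitted effect of over 55% in size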
Target sequence (P08659 whole entry, looked up): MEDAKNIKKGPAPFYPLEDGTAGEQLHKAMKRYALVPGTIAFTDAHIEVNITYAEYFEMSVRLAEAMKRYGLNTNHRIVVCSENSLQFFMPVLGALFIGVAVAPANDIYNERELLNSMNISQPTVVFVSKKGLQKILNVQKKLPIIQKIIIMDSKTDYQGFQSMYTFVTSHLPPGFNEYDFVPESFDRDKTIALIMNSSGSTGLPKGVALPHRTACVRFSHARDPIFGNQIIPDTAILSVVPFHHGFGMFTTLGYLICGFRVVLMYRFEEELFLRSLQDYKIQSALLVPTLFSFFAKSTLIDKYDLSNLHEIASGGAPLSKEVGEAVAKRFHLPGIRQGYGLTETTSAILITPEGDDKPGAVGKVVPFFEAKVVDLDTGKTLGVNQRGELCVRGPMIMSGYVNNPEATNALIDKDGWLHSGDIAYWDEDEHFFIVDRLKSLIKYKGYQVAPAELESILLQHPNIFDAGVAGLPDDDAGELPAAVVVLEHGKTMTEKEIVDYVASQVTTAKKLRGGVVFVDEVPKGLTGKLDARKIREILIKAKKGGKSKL
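Biochemical qHTS of compounds, final roughly 60 µM downward over six points, against 10 nM purified firefly luciferase using Km concentrations of substrates (10 uM D-luciferin, 10 uM ATP) in Tris acetate pH 7.5 buffer; luminescence output.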
Rab9 prom act: qHTS Assay for Rab9 Promoter Activators | Potency, µM (doses to about 9.22 µM), without a hit: top-dose activation, negative = inhibition, hits mostly activators | actives 2.8% (n = 320,000) | Huh7 Rab9 promoter-luciferase reporter, luminescence, 24 h; also: % of control where 0% means no effect; nearly all actives have a fitted effect of over 60% in size
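Luciferase signal after 10 min detection reagent at ambient indicates Rab9 promoter upregulation; stably transfected Huh7 cells were treated 24 h with compound in DMSO at 37 °C, 5% CO2.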
SMN2 splice up: qHTS Assay for Enhancers of SMN2 Splice Variant Expression. Potency, µM (top dose mostly 46.1 µM), for the others: at the highest dose activity change, positive = activation, hits mostly activators. actives 2.8% (n = 210,000). HEK293 SMN2-luciferase splicing reporter, luminescence, 30-36 h; also: % of control where 0% means no effect; nearly all actives have a fitted effect of over 55% in size
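qHTS luciferase splicing reporter: luminescence rises when SMN2 exon 7 is included in transfected HEK293 cells. Compound exposure lasted 30-36 h at 37C, with 4.5 mM final sodium butyrate as control, followed by a ONE-Glo read.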
ELG1 repair inh: qHTS screen for small molecules that inhibit ELG1-dependent DNA repair in human embryonic kidney (HEK293T) cells expressing luciferase-tagged ELG1 | HEK293T ELG1-luciferase reporter, luminescence, 16 h; DNA damage induced by 5-fluorouridine | Potency, µM (top dose mostly 46.1 µM), without a hit: at the highest dose activity change, negative = inhibition, actives largely listed as inhibitors | actives 2.3% (n = 330,000) | AID 504467, 2011; also: % is scaled to controls: 0 for no effect and ±100 for the full control effect; nearly all actives have a fitted effect of over 55% in size
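Quantitative HTS, concentration-response format. 2,000 cells/well co-treated with 5-fluorouridine and compound, 16 hr in 5% CO2 at 37 °C; ONE-Glo luminescence read after 30 min.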
ELG1 genotox: qHTS screen for small molecules that induce genotoxicity in human embryonic kidney (HEK293T) cells expressing luciferase-tagged ELG1. HEK293T ELG1-luciferase reporter, luminescence, 16 h. Potency, µM (titrated, usually from 46 µM), for the others: at the top dose activity change, positive = activation, hits mostly activators. actives 1.3% (n = 330,000); also: % of control where 0% means no effect; nearly all actives have a fitted effect of over 60% in size
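Genotoxic stress is detected as increased luminescence from luciferase-tagged ELG1 in HEK293T cells, measured with ONE-Glo after a 16 hr treatment at 37 °C.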
* hit, by the source's call; ? = inconclusive; . = no result given; ! = not confirmed by another sample; [ ] = another dose, or the depositor's remark. Calls follow the shape of the dose curve; as a rule, active = well fitted curve in the direction sought with a large enough effect; inconclusive = small, poorly fitted or top-dose-only effect, or another doubt; inactive = no such curve, though single readings can be large; an effect the other way counts as inactive or inconclusive. Potency is read from the fitted curve at half-maximal effect.

SMILES | NPC1 prom act | FLuc modulator | Rab9 prom act | SMN2 splice up | ELG1 repair inh | ELG1 genotox
COc1cccc(NC(=O)N2CCCC2C(=O)NC23CC4CC(CC(C4)C2)C3)c1 (stereo not given) | 0% | -1% | -2% | . | ? | 4%
O=c1[nH]ncc(N/N=C\c2cccs2)c1Cl | -5% | -3% | -2% | ? | ? | 21µM*
CC(=O)Nc1nc2cc(C(N)=O)ccc2s1 | 1% | -28% | 0% | . | -5% | 5%
CCN(C(=O)c1cn(C)c(=O)c2ccccc12)c1cccc(C)c1 | . | -15% | . | 5% | . | .
Cc1ccc(NC(=O)CSc2nccn2Cc2ccco2)cc1 | ? | 19µM* | 4.5µM* | . | ? | ?
CN(C)c1ccc(-c2cc(O)c3ncccc3c2)cc1 | -7% | 15µM* | -2% | . | ? | 16µM*
Cc1ccc(-c2nn(-c3ccccc3)cc2C=C2C(=O)CC(C)(C)CC2=O)cc1 | -2% | 24µM* | -1% | -16% | 5% | 0%
CN(C)/C=N/c1sc2c(c1C(N)=O)CCCC2 | 0% | -5% | 1% | -2% | -9% | 8%
O=C(Nc1ccn(Cc2ccccc2)n1)c1ccc(F)cc1 | 2µM* | 6.7µM* | 2.8µM* | 4% | ? | ?
CC(=O)Nc1ccc(NC(=O)C/C(C)=N/NC(N)=S)cc1 | -5% | -3% | -3% | 9% | -5% | -5%
COc1ccc(OCC(=O)NCc2ccc3c(c2)CCN3C(=O)c2ccc(F)cc2)cc1 | . | -17% | . | . | . | .
O=C(Nc1cccs1)Nc1cccnc1Cl | 1% | ? | -39% | . | ? | -3%
OC(COCc1ccc(Cl)cc1)CN1CCN(CC(O)COCc2ccc(Cl)cc2)CC1 (stereo not given) | -14% | -14% | -34% | -51% | 21µM* | -1%
O=S(=O)(Nc1cccc(-c2ccc(N3CCCCCC3)nn2)c1)c1ccccc1Cl | 19% | 8.5µM* | 29% | . | 23% | 4%
COc1ccc(/C=C(\NC(=O)c2ccc(OC)cc2)C(=O)N2CCCCC2)cc1 | 3% | -4% | 14% | . | -2% | -7%
CN(C)C(/C=C/Nc1cccc([N+](=O)[O-])c1)=C(C#N)C#N | 2% | -2% | 12% | 5% | -7% | 2%
CCC(=O)N1CCN(c2ccc(NC(=O)c3cc4ccccc4o3)cc2)CC1 | 1% | ? | -2% | -29% | ? | -3%
Cc1cccc(NC(=O)c2cnc3n(c2=O)CCS3)c1 | 3.5µM* | 12µM* | 3.5µM* | 11µM* | ? | ?
Cc1noc(C)c1C(=O)N1CCC[C@@]2(CCN(Cc3nccs3)C2)C1 | . | . | . | 11% | . | .
Cc1ccc(S(=O)(=O)Nc2nc3ccccc3s2)cc1 | 0% | 1% | 1% | 17% | -1% | 1%
Cc1c(C(=O)Nc2ccccc2F)sc2nc3n(c(=O)c12)CCC3 | 2.8µM* | 19µM*! | 2.5µM* | . | ? | ?
Cc1ccc(S(=O)(=O)N2CCN(C(=O)c3sccc3-c3ccccc3)CC2)cc1 | -2% | 1% | 3% | . | 0% | -8%
Cc1ccc(NC(=O)c2ccc(OC(=O)COc3ccc(Cl)c(C)c3)cc2)cc1 | 2.2µM* | ? | 3.5µM* | 13µM* | ? | ?
CCOc1nc(-c2ccccc2)c2cc(Br)ccc2n1 | 0% | 0% | 3% | . | -1% | -2%
C/C(=N\NC(=S)Nc1ccccc1C)c1ccc(O)cc1 | 1% | 21µM* | 9% | -10% | 1% | 3%
SMILES | NPC1 prom act | FLuc modulator | Rab9 prom act | SMN2 splice up | ELG1 repair inh | ELG1 genotox
c1ccc2sc(SCSc3nc4ccccc4s3)nc2c1 | 12% | ? | 6% | -1%[9.22 µM] | ? | 9%
C=CCOc1ccc(/C=C2\SC(=S)N(C(C(=O)O)c3ccccc3)C2=O)cc1 (stereo not given) | 0% | 21µM* | -3% | . | -1% | -3%
COCCN(C(=O)CCl)C(C(=O)NC1CCCCC1)c1ccccc1C (stereo not given) | -13% | 1% | -44% | ? | 21µM* | -12%
COc1ccccc1/C=C/C(=O)Nc1cccc(S(=O)(=O)NC2=NCCCCC2)c1 | -5% | 19µM* | 2% | 3% | -11% | -7%
CCN(CC)CCN1C(=O)C(=O)/C(=C(/O)c2ccc(OC)cc2)C1c1cccs1 (stereo not given) | 15% | ? | 6% | -1% | ? | -3%
COc1cc(-c2nc3ccccn3c2Nc2ccccc2C)ccc1O | . | -15% | . | 17% | . | .
CC(C)(C)NC(=O)CSc1nc2ccc(NC(=O)CSc3nnc(N)s3)cc2s1 | -5% | 12µM* | -3% | -24% | 16µM* | -1%
CC1=CC2=NC(=O)/C(=C\c3cccn3CCOc3cccc(C)c3)C(=N)N2O1 | -3% | 3% | -6% | ? | 23µM* | -3%
Cc1cccc(/C=N\Nc2cn[nH]c(=O)c2Cl)c1 | 0% | ? | 21% | 27% | ? | ?
NC(=O)CC[C@H](NC(=O)c1ccc(F)cc1)C(=O)OCC(=O)NCc1ccc2c(c1)OCO2 | . | . | . | . | 14% | 1%
Cc1cccc(C)c1NC(=O)/C(C#N)=C/c1cccs1 | -8% | 0% | 15% | -6% | -12% | 2%
CN(c1ncnc2c1c(-c1ccccc1)cn2-c1cccc(Cl)c1)C1CCCCC1 | . | 0% | . | . | . | .
O=C(c1ccc(CSc2ccccc2)cc1)N1CCN(c2ccccc2)CC1 | 0% | -12% | -3% | 7% | -18% | -5%
c1ccc(Oc2nc(N3CCOCC3)nc(N3CCOCC3)n2)cc1 | -5% | 1% | 1% | 24% | ? | 2%
COc1ccc2c(c1)CCc1c(C(=O)Nc3ccc(OC)cc3OC)noc1-2 | . | -6% | . | 8% | . | .
CCCCN(C(=O)c1ccc(S(=O)(=O)N(CC)CC)cc1)c1c(N)n(CCC)c(=O)[nH]c1=O | 5% | 1% | 3% | . | 11% | 3%
CC(=O)Nc1ccc2c(c1)C(=O)c1ccccc1C2=O | 1.6µM* | 4.8µM* | 0.71µM* | 13µM* | ? | ?
Fc1ccc(-c2cc(-c3cccs3)cc(-c3ccccc3)n2)cc1 | 0% | -5% | -8% | . | ? | -2%
COc1ccccc1-c1cc(C(=O)NC(C)C)no1 | 3.2µM* | 13µM* | 2.8µM* | 29% | ? | ?
CC1(C)NC(=O)N(CCOCCOc2ccc3ccccc3c2Br)C1=O | 19% | ? | 9%[1.84 µM] | 7% | ? | ?
Cc1ccc(Nc2nc(-c3sc(C)nc3C)cs2)cc1 | -18% | 12µM* | 0% | . | -26% | 18%
CCCCn1nnnc1SCC(=O)Nc1sc2c(c1C#N)CCCC2 | 19% | -10% | -3% | -22% | ? | -5%
